TMEM16A act – mouse TMEM16A channel activation, primary screen | 340,000 compounds, 0.3% hits | HEK293 TMEM16A/YFP-H148Q/I152L, iodide quench fluorescence; hits give low values | Q8BHY3 | B-score at 10 µM | AID 623877;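 active = fluorescence-ratio B-score plate-corrected deviation score at least 3 library SD below zero, with starting fluorescence score within 5 deviations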;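 note: channel opened by trigger with iodide after compound preincubation; score built on the fluorescence ratio of max minus min over baseline; more negative score means more quench and so TMEM16A activation or potentiation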
CHT inh – inhibitors of human choline transporter CHT. B-score at 10 µM. CHT-expressing cells, membrane potential dye, choline response; hits give low values. 310,000 compounds, 0.86% hits. Q9GZV3;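 active = B-score over 3 SD under the library average, and starting fluorescence ratio not unusually high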;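 note: choline stimulus applied at its EC90 after an EC20 pre-addition; B-score computed on integrated fluorescence ratio after choline addition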
PHOSPHO1 inh – blocks human PHOSPHO1 phosphatase activity | Q8TCT1 | recombinant PHOSPHO1, absorbance phosphatase assay | inhibition, % at 13.3 µM | 290,000 compounds, 1.1% hits; in the data active = inhibition above about 60%
CHT PAM – allosteric activators of human choline transporter CHT; Q9GZV3; 310,000 compounds, 0.49% hits; CHT-expressing cells, membrane potential dye, choline EC20; hits give high values; LV-AA mutant CHT in HEK293 cells; B-score at 10 µM; AID 488977;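 active = initial fluorescence not abnormally high and integrated response B-score, plate-corrected, over 3 SD above library mean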
HDAC3 inhib – blocks human histone deacetylase 3; O15379; recombinant HDAC3, fluorogenic peptide/trypsin coupled, fluorescence; inhibition, % at 8.3 µM; 320,000 compounds, 0.15% hits; AID 2718; in the data active = inhibition above about 26%, passing the limit was not always enough; inconclusive = no clear call, values can overlap the other calls
Target sequence (O15379 whole entry, looked up): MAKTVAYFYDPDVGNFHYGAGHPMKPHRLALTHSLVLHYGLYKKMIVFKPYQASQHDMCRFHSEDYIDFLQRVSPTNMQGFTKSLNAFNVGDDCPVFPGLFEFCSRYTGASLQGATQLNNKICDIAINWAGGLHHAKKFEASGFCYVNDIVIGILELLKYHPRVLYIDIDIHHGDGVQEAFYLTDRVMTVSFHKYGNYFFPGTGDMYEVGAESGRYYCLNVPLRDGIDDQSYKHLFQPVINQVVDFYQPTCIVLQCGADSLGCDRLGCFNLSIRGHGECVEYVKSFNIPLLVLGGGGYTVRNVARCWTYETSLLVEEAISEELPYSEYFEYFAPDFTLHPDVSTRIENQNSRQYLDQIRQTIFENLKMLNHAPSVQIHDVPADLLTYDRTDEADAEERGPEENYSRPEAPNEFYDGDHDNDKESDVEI
TMEM16A inh – inhibitors of mouse TMEM16A calcium-activated chloride channel | AID 588511 | Q8BHY3 | HEK293 TMEM16A/YFP iodide influx fluorescence, ionomycin | 310,000 compounds, 1.2% hits | normalized B-score (activity score, 25-100; higher = stronger inhibition) at 10 µM;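 active = ratio plate-corrected score three or more library SD toward inhibition, starting fluorescence score within five deviations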;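 note: score derived from kinetic fluorescence span divided by baseline fluorescence per well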
CHT block conf – human CHT inhibition, confirmatory screen. shares compounds with CHT inh. CHT-expressing cells, choline membrane potential dye; LV-to-AA substituted CHT, HEK293 cells. CHT activity remaining % of control (hits give low values), % at 10 µM. 2,400 compounds, 70% hits. AID 493221;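 active = choline transporter activity left, mean of duplicates at 10 µM, below buffer-only control mean minus 3 SD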;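 note: depolarization triggered by choline at its EC90 following an EC20 pre-addition; 0% = hemicholinium-3 full block and 100% = buffer-only control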
HEK293 CHT ctr – CHT inhibitor counter-screen hit in parental HEK293 cells; shares compounds with CHT inh; 2,400 compounds, 4% hits; membrane potential ratio readout (active if shifted either direction beyond buffer ±3SD; no single direction) at 10 µM; membrane potential dye, choline response; active = decrease or increase beyond buffer ±3SD;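 note: parental cells lack the transporter so any hit is non-specific; ratio is peak minus trough fluorescence over baseline after EC90 choline challenge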
* = called active by the depositor. The list is not random: actives were taken first. Their share in the collection is about 3.2%.

How did Oc1c(Br)cc(Br)c(/C=N/n2c(-c3ccccc3)n[nH]c2=S)c1Br do in these assays?
TMEM16A act: inactive; CHT inh: -6.8*; PHOSPHO1 inh: -107; CHT PAM: inactive; HDAC3 inhib: 3; TMEM16A inh: 100*; CHT block conf: 48%*; HEK293 CHT ctr: inactive

What do the screens show for `CC(C)(C)NC(=O)c1cccc(NC(=O)c2ccc3c(c2)C(=O)N(C(C)(C)C)C3=O)c1`?
TMEM16A act: inactive; CHT inh: inactive; PHOSPHO1 inh: 8; CHT PAM: inactive; HDAC3 inhib: -3; TMEM16A inh: inactive

What do the screens show for `Cc1ccccc1Nc1nc(=O)c2cc([N+](=O)[O-])ccc2s1`?
TMEM16A act: inactive; CHT inh: inactive; PHOSPHO1 inh: -2; CHT PAM: inactive; HDAC3 inhib: 6; TMEM16A inh: inactive

Results for COc1ccc(N(CC(=O)N/N=C/c2cccnc2)S(=O)(=O)c2ccccc2)c(OC)c1 ?
TMEM16A act: inactive; CHT inh: inactive; PHOSPHO1 inh: 52; CHT PAM: inactive; HDAC3 inhib: 6; TMEM16A inh: inactive

Results for CCn1cc(C(=O)NCCCN2CCCC(C)C2)c(=O)c2cc(S(=O)(=O)N(C)C3CCCCC3)ccc21 (centres undefined) ?
TMEM16A act: inactive; CHT inh: -7.5*; PHOSPHO1 inh: 22; CHT PAM: inactive; HDAC3 inhib: 0; TMEM16A inh: inactive; CHT block conf: 25%*; HEK293 CHT ctr: 2.7*

What do the screens show for `CCCCCc1ccc(OCCC[n+]2ccccc2)c(CCCCC)c1`?
TMEM16A act: inactive; CHT inh: -15*; PHOSPHO1 inh: 24; CHT PAM: inactive; HDAC3 inhib: 12; TMEM16A inh: inactive; CHT block conf: -5.5%*; HEK293 CHT ctr: inactive

What do the screens show for `COc1ccc(C(=O)NCCNc2ncc(C(F)(F)F)cc2Cl)cc1[N+](=O)[O-]`?
TMEM16A act: inactive; CHT inh: inactive; PHOSPHO1 inh: 20; CHT PAM: inactive; HDAC3 inhib: 5; TMEM16A inh: inactive

How did CC1CCCN(CC(=O)Nc2cccc([N+](=O)[O-])c2)C1 (centres undefined) do in these assays?
TMEM16A act: inactive; CHT inh: inactive; PHOSPHO1 inh: 23; CHT PAM: inactive; HDAC3 inhib: 2; TMEM16A inh: inactive

Results for Cc1cc(C)nc(NS(=O)(=O)c2ccc(NC(=O)C3COc4ccccc4O3)cc2)n1 (centres undefined) ?
TMEM16A act: inactive; CHT inh: -6.4*; PHOSPHO1 inh: 56; CHT PAM: inactive; HDAC3 inhib: -5; TMEM16A inh: inactive; CHT block conf: 41%*; HEK293 CHT ctr: inactive

Results for N#CC1=C2N=C(N)c3ccccc3N2C2=C(C(=O)CCC2)C1c1ccc(F)cc1 (centres undefined) ?
TMEM16A act: inactive; CHT inh: inactive; PHOSPHO1 inh: 23; CHT PAM: inactive; HDAC3 inhib: 4; TMEM16A inh: inactive

Results for COc1ccc(Cn2cnc([N+](=O)[O-])c2)cc1[N+](=O)[O-] ?
TMEM16A act: inactive; CHT inh: inactive; PHOSPHO1 inh: 4; CHT PAM: inactive; HDAC3 inhib: -1; TMEM16A inh: inactive

How did O=C(Nc1ccc(Oc2cccnc2)cc1)c1ccc([N+](=O)[O-])cc1 do in these assays?
TMEM16A act: inactive; CHT inh: inactive; PHOSPHO1 inh: -11; CHT PAM: inactive; HDAC3 inhib: -6; TMEM16A inh: inactive

What do the screens show for `CCOCCCn1c(=S)[nH]c2cc(C(=O)N3CCN(C4CCCCC4)CC3)ccc2c1=O`?
TMEM16A act: inactive; CHT inh: -5.1*; PHOSPHO1 inh: 13; CHT PAM: inactive; HDAC3 inhib: 4; TMEM16A inh: inactive; CHT block conf: 57%*; HEK293 CHT ctr: inactive

What do the screens show for `COc1cc(N(C)C)c([N+](=O)[O-])cc1C(=O)NC(C)CNc1ccc([N+](=O)[O-])cc1Cl` (centres undefined)?
TMEM16A act: inactive; CHT inh: -5.6*; PHOSPHO1 inh: 3; CHT PAM: inactive; HDAC3 inhib: -5; TMEM16A inh: inactive; CHT block conf: inactive; HEK293 CHT ctr: inactive

How did CCOc1ccc2ccccc2c1C1NC(=O)N(C)C(C)=C1C(=O)OCCOC (centres undefined) do in these assays?
TMEM16A act: inactive; CHT inh: inactive; PHOSPHO1 inh: 20; CHT PAM: inactive; HDAC3 inhib: 6; TMEM16A inh: inactive

What do the screens show for `Oc1cccc(C(O)CNCc2ccc(OCc3ccc(Cl)cc3Cl)cc2)c1` (centres undefined)?
TMEM16A act: inactive; CHT inh: -5.6*; PHOSPHO1 inh: 29; CHT PAM: inactive; HDAC3 inhib: 10; TMEM16A inh: inactive; CHT block conf: 69%*; HEK293 CHT ctr: inactive

What do the screens show for `Cc1ccc(S(=O)(=O)N2CCCCC2)cc1NC(=O)CSc1nncn1-c1ccccc1`?
TMEM16A act: inactive; CHT inh: -6.1*; PHOSPHO1 inh: 56; CHT PAM: inactive; HDAC3 inhib: 1; TMEM16A inh: inactive; CHT block conf: 41%*; HEK293 CHT ctr: inactive

How did CC(=O)Oc1ccc2oc(-c3ccccc3)c(C(N)=O)c2c1 do in these assays?
CHT inh: inactive; PHOSPHO1 inh: 5; CHT PAM: inactive; HDAC3 inhib: -9; TMEM16A inh: inactive

What do the screens show for `Cc1ccc(SCC(=O)c2c(C)nc3ccccn23)cc1`?
TMEM16A act: inactive; CHT inh: inactive; PHOSPHO1 inh: 52; CHT PAM: inactive; HDAC3 inhib: 2; TMEM16A inh: inactive

What do the screens show for `COc1ccccc1Nc1nnc(SCC2CCCCO2)s1` (centres undefined)?
TMEM16A act: inactive; CHT inh: -6.3*; PHOSPHO1 inh: -16; CHT PAM: inactive; HDAC3 inhib: 3; TMEM16A inh: inactive; CHT block conf: 57%*; HEK293 CHT ctr: inactive

How did CCCCCCNC(=O)c1cccc(-c2ccc(C)c3ccccc23)n1 do in these assays?
TMEM16A act: inactive; CHT inh: -12*; PHOSPHO1 inh: -14; CHT PAM: inactive; HDAC3 inhib: 19; TMEM16A inh: inactive; CHT block conf: inactive; HEK293 CHT ctr: inactive

What do the screens show for `COCCCn1c(SCC(=O)Nc2sc3c(c2C#N)CCCC3)nnc1-c1ccncc1`?
TMEM16A act: inactive; CHT inh: -5.5*; PHOSPHO1 inh: -10; CHT PAM: inactive; HDAC3 inhib: 2; TMEM16A inh: inactive; CHT block conf: 62%*; HEK293 CHT ctr: inactive
